# D2 antagonist: D2 dopamine receptor (human) antagonism; P14416; HEK293 TREx D2 cells, calcium flux, dopamine EC80; inhibition, % at 10 µM; 2% of 340,000 active; in the data active = inhibition above about 30%; inactive = below that, where a call was filed; note: 0% is about no effect
# Target sequence (P14416 whole entry, looked up): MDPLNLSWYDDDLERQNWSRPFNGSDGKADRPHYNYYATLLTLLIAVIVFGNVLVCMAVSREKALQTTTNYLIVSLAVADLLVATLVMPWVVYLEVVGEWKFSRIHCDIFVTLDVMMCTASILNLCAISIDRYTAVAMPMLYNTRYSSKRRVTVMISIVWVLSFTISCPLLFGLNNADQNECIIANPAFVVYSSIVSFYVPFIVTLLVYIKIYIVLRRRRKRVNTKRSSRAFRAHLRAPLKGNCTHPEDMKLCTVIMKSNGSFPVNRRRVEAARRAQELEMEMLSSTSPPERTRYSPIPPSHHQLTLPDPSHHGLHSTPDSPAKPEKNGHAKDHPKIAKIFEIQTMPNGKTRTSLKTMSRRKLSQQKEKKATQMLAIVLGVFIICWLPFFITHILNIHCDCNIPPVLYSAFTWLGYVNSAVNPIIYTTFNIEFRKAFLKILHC
#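 Read-out: kinetic calcium fluorescence (1 cycle/s) in inducible HEK293 T-REx D2 cells after an EC80 dopamine addition that followed 180 s compound preincubation. Loss of the dopamine response indicates antagonism.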
# D2 PAM-1: D2 dopamine receptor (human) potentiation. HEK293 T-REx D2, calcium flux, EC20 dopamine potentiation. potentiation, % at 10 µM. 0.34% of 340,000 active. AID 485347;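 active = potentiation over 3 SD above the plate norm, cut at about 30% in these data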; note: 0% is about no effect
#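 Calcium flux readout, no-wash dye, 1 read/s. Inducible HEK293 Trex D2 line, overnight 30 C. Compound alone 180 s (agonist flags), then EC20 dopamine, another 180 s to score potentiation.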
# D2 ag-1: D2 dopamine receptor (human) agonism. activation, % at 2 µM. 0.53% of 340,000 active. HEK293 T-REx D2 cells, calcium flux agonist mode;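 active = activation over 3 SD above normal in the single-dose calcium agonist read, cut at about 30% in these data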; note: 0% is about no effect
#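 Agonism is scored from calcium flux in a force-coupled, inducible HEK293 cell line expressing D2, read kinetically for 180 s after compound addition against dopamine controls.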
# D2 ag-2: human D2 receptor agonism in beta-arrestin assay. DiscoveRx PathHunter D2 beta-arrestin, luminescence, 90 min; 100% = 57 uM dopamine signal. activation, % (concentration not given with the values). 0.084% of 360,000 active. AID 624465; in the data active = activation above about 40%
#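 DiscoveRx PathHunter D2 beta-arrestin cells (2,100/well) attached overnight, then compound-stimulated 90 min at 37 C in HBSS/10 mM HEPES/0.1% Tween-20 buffer; beta-galactosidase complementation read by luminescence after 1 h at ambient temperature. Dopamine 57 uM final (EC100) as control.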
# D2 PAM-2: human D2 receptor positive allosteric modulation | 0.23% of 360,000 active | P14416 | AID 624464 | potentiation, % (concentration not given with the values) | DiscoveRx D2 beta-arrestin cells, luminescence, 90 min; 100% = 57 uM dopamine signal; in the data active = potentiation above about 50%
#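 PathHunter D2 cells, attached overnight at 37 deg C, received compound in DMSO plus dopamine at EC20 (50 nM final) for 90 min at 37 deg C. Beta-arrestin recruitment was read as luminescence after 1 h with detection reagent at ambient temperature.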
# * hit, by the source's call; ? = inconclusive; . = no result shown. The list is not random: actives were taken first. Their share in the collection is about 2.4%.
SMILES,D2 antagonist,D2 PAM-1,D2 ag-1,D2 ag-2,D2 PAM-2
CC(=O)Nc1ccc(S(=O)(=O)c2ccc([N+](=O)[O-])cc2)cc1,-1.9,-0.6,0.2,52.7*,-2.9
O=c1[nH]c(Nc2ccc3c(c2)OCCO3)nnc1Cc1ccc(Cl)cc1,33.4*,1.6,0.0,-1.1,-3.7
CS(=O)(=O)Nc1ccccc1C(=O)OCc1cc(=O)n2nc(C3CCCCC3)sc2n1,.,1.1,-0.7,.,.
COc1cc(OC)cc(C(=O)NCc2cccnc2)c1,-7.4,30.5*,0.9,0.0,-39.5
Cc1cccc(C)c1N1C(=O)CC(N(O)c2ccccc2)C1=O (configuration not stated),-18.6,-5.0,-0.8,6.7,51.1*
CCOc1ccc(S(=O)(=O)N2CCN(C(=O)c3cccn3C)CC2)cc1,-4.7,31.4*,-1.0,8.1,-13.0
CCC(C)NC(=O)C1CCN(S(=O)(=O)c2ccc3c(ccn3CC)c2)CC1 (configuration not stated),.,1.1,0.4,.,.
Cc1ccc2oc(=O)cc(CN3CCN(C/C=C/c4ccccc4)CC3)c2c1,58.4*,-18.2,-0.7,-3.1,-21.5
CCCCCn1c(=N)c(S(=O)(=O)c2ccc(C)cc2)cc2c(=O)n3cc(C)ccc3nc21,.,-7.3,1.2,.,.
Nc1c2c(nc3ccn(-c4ccccc4)c(=O)c13)CCCCC2,6.3,-10.9,0.6,-1.3,-16.4
CCCCCCOC(=O)c1ccc(OC(=O)c2cccnc2)cc1,-27.1,2.8,1.3,-3.9,-14.7
CC(=O)c1ccc(NC(=O)CNC2CCCCC2)cc1,8.8,-2.8,1.1,-2.8,-6.8
COCCn1nnnc1C(c1ccccc1OC)N1CCN(c2ccccc2F)CC1 (configuration not stated),1.6,-1.7,1.8,0.1,4.4
CCS(=O)(=O)N1CCc2cc(C(=O)Nc3ccc(OC)cc3OC)ccc21,.,-4.0,7.9,.,.
O=C(CSc1nnc(NC(=O)c2ccccc2F)s1)Nc1ccccc1F,36.0*,-8.7,0.3,0.3,5.2
CCN(CC)CCNC(=O)c1cc([N+](=O)[O-])c(N(C)C)cc1OC,94.1*,-21.2,-1.3,-1.8,-13.8
COc1cccc2c1ncc1c(-c3ccc(C)cc3)nn(-c3cccc([N+](=O)[O-])c3)c12,.,3.8,2.1,.,.
Cc1ccc(C)c(N2CCN(C(=O)CN3C(=O)COc4ccc(S(=O)(=O)N5CCC(C)CC5)cc43)CC2)c1,.,8.0,-0.4,.,.
CCN(CC)CCNC(=O)c1ccc2c(=O)n3nc(Nc4cccc(Cl)c4C)sc3nc2c1,.,-10.5,.,.,.
COc1cccc2cc(C(C)N(CCCN3CCOCC3)C(=S)Nc3ccc(C)c(C)c3)oc12 (configuration not stated),-9.2,-13.9,-3.1,-4.7,-26.4
COc1ccc(/C=C/C(=O)c2ccc(C(=O)/C=C/c3ccc(OC)c(OC)c3)cc2)cc1OC,33.6*,0.6,3.3,6.4,-2.1
O=C(Nc1ccnn1C1CCN(Cc2ccccc2)CC1)C1CCCC1,14.8,-13.6,-0.1,-2.9,-39.3
Nc1cc(C(F)(F)F)ccc1Nc1ccccc1,67.1*,-7.3,0.2,3.3,0.6
O=C(CN1CCN(c2ccccn2)CC1)Nc1cccc(C(F)(F)F)c1,48.2*,-31.5,24.2,2.2,-9.6
COc1cc2[nH]c(C(=O)NCc3ccccc3)cc2c(OC)c1OC,83.8*,-14.6,-0.5,1.0,-20.6
SMILES,D2 antagonist,D2 PAM-1,D2 ag-1,D2 ag-2,D2 PAM-2
O=C(COC(=O)C1CCN(c2ccc(C(F)(F)F)cn2)CC1)NCc1cccc(Cl)c1,33.6*,4.5,2.3,-7.3,-30.0
COc1ccc(-c2nn3c(-c4ccc(C)cc4)nnc3c3ccccc23)cc1,.,7.2,.,.,.
O=C(Nc1cnn(Cc2c(Cl)cccc2Cl)c1)C(c1ccccc1)c1ccccc1,15.7,32.9*,0.5,-0.8,1.3
Cc1cc(OCCN2CCOCC2)ccc1Cl,46.5*,-1.6,0.4,4.8,-6.6
COCCn1c(Cc2ccccc2)nnc1SCC(=O)NC1CC1,32.2*,12.0,1.7,-5.7,-3.6
Cc1ccc(C)c(NC(=O)COC(=O)c2cccc3c2C(=O)c2ccccc2C3=O)c1,8.4,-1.8,-0.6,?,54.1*
CN(C)CC(O)COc1cccc(OCC(O)CN(C)C)c1 (configuration not stated),54.9*,-5.0,0.2,-3.1,-4.1
Cc1[nH]n2c(=O)cc(-c3ccc(Cl)cc3)nc2c1-c1ccccc1,.,-5.2,0.4,.,.
Cc1ccc(CNC(=O)CN(C2CCCCC2)S(C)(=O)=O)cc1,3.0,-6.0,0.0,-4.0,-6.8
Cc1c(Cl)cccc1NC(=O)C(=O)NCCc1csc(-c2ccc(C(F)(F)F)cc2)n1,.,13.5,0.2,.,.
Cc1ccc(S(=O)(=O)N(C)C)cc1NC(=O)Nc1ccccc1F,64.5*,-27.4,-0.9,-3.1,-14.2
CCCc1noc(-c2ccc(NCc3ccc(C)cc3)c([N+](=O)[O-])c2)n1,.,.,1.5,.,.
CCOC(=O)N1CCN(S(=O)(=O)c2c(C)cc(C)cc2C)CC1,54.0*,2.6,0.3,0.8,-8.3
C/C(CC1(O)C(=O)N(Cc2ccccc2)c2ccccc21)=N\O (configuration not stated),25.3,-10.2,-0.3,-1.7,-13.8
COc1ccc(-c2cc(C3CCN(Cc4cccc(C(F)(F)F)c4)CC3)[nH]n2)cc1,59.2*,-23.1,-1.0,3.9,-12.7
CCOC(=O)C1C(C(=O)OCC)C1(c1ccccc1)c1ccccc1 (configuration not stated),-9.0,12.8,1.3,-1.2,-10.8
CC(NC(=O)C1CCN(c2nc3ccccc3nc2C(F)(F)F)CC1)c1ccccc1 (configuration not stated),.,-1.7,.,.,.
O=C(CCN1CCN(C(c2ccccc2)c2ccccc2)CC1)N/N=C/c1ccc(O)cc1,-11.1,-18.7,-2.8,-3.1,-26.8
COc1cc2[nH]cc(C(=O)NCCc3ccccc3)c(=O)c2cc1OC,-15.8,38.6*,-2.4,2.8,-3.1
CCCNC(=O)NCCc1c(C)[nH]c2ccccc12,-0.7,6.9,0.2,4.8,-4.1
N#C/C(=C\c1c(N2CCCCCC2)nc2ccccn2c1=O)C(=O)NC1CCS(=O)(=O)C1 (configuration not stated),-6.2,-9.7,0.3,-0.2,-18.6
COc1ccc(CN2C(=O)C(CC(=O)NCCCN(C)C)CC(C(=O)N(C)C)=C2C)cc1 (configuration not stated),.,.,.,-1.9,.
CN(C)CCOCCOc1ccc(Cl)cc1Br,18.6,-31.3,0.5,-5.3,-27.9
CN(C)CCNc1ncnc2c1sc1nc(N3CCCC3)c3c(c12)CC(C)(C)OC3,-0.9,-17.8,1.5,0.4,-18.2
